Assay results published in PubChem BioAssay (NCI).
The panel holds about 83,000 compounds, 20% with a hit somewhere; the sample as a whole holds those more often.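 Percent growth is the endpoint: 0 to 100 indicates growth inhibition (40 means 60% inhibition), 0 means no net growth, and negative values indicate cell death.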 Values without a mark were called inactive. Active and inactive are the calls of the source. The calls were made as follows: active = growth percent below 10; inactive = the rest.

What was measured:
Test in all cases: NCI-60 one-dose screen, 48 h (100 = growth as untreated, 0 = no growth, -100 = all killed)
Settings in all cases: 10 µM unless noted
[1] = system: SK-MEL-2 melanoma
[2] = system: EKVX NSCLC
[3] = system: UO-31 renal
[4] = system: ACHN renal
[5] = system: CAKI-1 renal
[6] = system: A498 renal
[7] = system: CCRF-CEM leukemia
[8] = system: MOLT-4 leukemia
[9] = system: TK-10 renal
[10] = system: SN12C renal

Row | Compound | growth [1] | growth [2] [%] | growth [3] | growth [4] | growth [5] | growth [6] | growth [7] | growth [8] | growth [9] | growth [10]
1 | COc1cc(/C=C/c2cc(/C=C/c3ccc(O)c(OC)c3)n(-c3ccccc3)c(=O)n2)ccc1O | 79.5% | 71.4 | 58.6% | 81.1% | 83.7% | 108% | 28.5% | 31.5% |  | 
2 | Cn1cccc1/C=C1/SC(=S)N(CCc2ccc(O)cc2)C1=O | 64.7% | 61 | 53.7% | 59.9% | 44.7% |  | 21.9% | 31% | 110% | 
3 | COc1ccc(-c2nc3ccccn3c2-c2nc3ccc(Cl)cc3[nH]2)cc1 | 97.5% |  | 97.6% | 86.3% | 93.2% |  |  |  | 103% | 97.3%
4 | O=C1NC(=Nc2ccc(S(=O)(=O)Nc3nccs3)cc2)S/C1=C\c1coc2ccccc2c1=O | 133% |  | 82.6% | 98.6% | 103% | 101% |  |  | 133% | 95.3%
5 | COc1ccc(-c2cc(-c3cccs3)n(N=O)c(=O)c2C#N)cc1 | 105% |  | 89.4% | 109% | 102% | 87.7% | 58.1% | 107% | 114% | 95.8%
6 | COc1cc(-c2cc(-c3nc4ccccc4[nH]3)[nH]n2)cc(OC)c1OC | 47.4% |  | 39.8% | 39.3% | 38.8% | 17.2% |  |  | 70.3% | 65.8%
7 | c1ccc2[nH]c(-c3cc(-c4ccc5c(c4)OCO5)n[nH]3)nc2c1 | 41% |  | 66.7% | 45.6% | 55.1% | 71.8% |  |  | 86% | 62.9%
8 | NC1=C(C/C(N)=N\O)C(c2ccccc2Cl)c2c(ccc3ccccc23)O1 (stereo not drawn) | 90.4% | 80.9 | 58.6% |  | 49.5% | 96.8% | 79.8% | 76% | 180% | 
9 | CC1(C)CC[C@]2(C(=O)NCCNCCN)CC[C@]3(C)C(=CC[C@@H]4[C@@]5(C)CCC(=O)C(C)(C)[C@@H]5CC[C@]43C)[C@@H]2C1 | 82.4% |  | 87.8% | 12.2% | 27.1% | 81.5% | -17.8% (active) | 3.49% (active) | 127% | 14.2%
10 | COc1cc2c(cc1OC)C(=O)/C(=C/c1cc(-c3ccc4c(c3)OCO4)n[nH]1)C2 | 81.3% |  | -72.6% (active) | -7.41% (active) | 56.4% | 25.8% |  |  | -9.8% (active) | 6.08% (active)
11 | CC(C)(C)c1cc(-n2c(-c3ccc(Cl)cc3)nc3cc(C(=O)Nc4ccc(Cl)cc4)ccc32)n[nH]1 | 75.8% |  | 28.5% | 38.4% | 32% | 48% | 62.5% | 45.7% | 50.8% | 66.9%
12 | COc1cc(-c2cc(-c3nc4cc(Cl)c(Cl)cc4[nH]3)[nH]n2)cc(OC)c1OC | 86.5% |  | 43.2% | 46.8% | 84.6% | 67.4% |  |  | 107% | 69.7%
13 | COc1cc(C(=O)/C=C/c2cc(-c3ccc4c(c3)OCO4)n[nH]2)cc(OC)c1OC | 84.7% |  | 39.4% | 42.7% | 66.3% | 4.49% (active) |  |  | 67% | 25.7%
14 | COc1cccc(NC(=O)c2sc3nc4c(cc3c2N)C(=O)CCC4)c1 | 25.3% |  | 52.3% | 42.5% | 55.2% | -3.03% (active) |  |  | 84.2% | 35.3%
15 | N=c1c(S(=O)(=O)c2ccccc2)cc2c(=O)n3ccccc3nc2n1C1CCCC1 | 104% |  | 50.9% | 86% | 64.6% | -1.39% (active) | 93.6% | 82% | 82.5% | 87.2%
16 | COc1cc(-c2cc(-c3nc4ccc(F)cc4[nH]3)[nH]n2)cc(OC)c1OC | 17.5% |  | 26.1% | 19.6% | 28.4% | 8.73% (active) |  |  | 63.7% | 33.8%
17 | O=c1c(CNc2ccc(S(=O)(=O)Nc3ncccn3)cc2)coc2ccccc12 | 95.9% |  | 74.9% | 89.9% | 130% | 102% |  |  | 106% | 90.1%

Row | Compound | growth [1] | growth [2] [%] | growth [3] | growth [4] | growth [5] | growth [6] | growth [7] | growth [8] | growth [9] | growth [10]
18 | COc1ccc2c(c1)C/C(=C\c1cc(-c3ccc4c(c3)OCO4)n[nH]1)C2=O | 128% |  | 75.1% | 82.8% | 90.3% | 85.5% |  |  | 162% | 95.2%
19 | Cc1nc([P+](c2ccccc2)(c2ccccc2)c2ccccc2)c(Sc2sc(-c3ccccc3)nc2[P+](c2ccccc2)(c2ccccc2)c2ccccc2)o1 | 3.95% (active) |  | 20.9% | 17.3% | 15.4% | -9.69% (active) | 18.4% | 13% | 38.7% | 7.4% (active)
20 | N=C(N)c1ccc(S(N)(=O)=O)cc1 | 99.9% | 96.2 | 72.6% | 108% | 92.5% |  | 107% | 102% |  | 
21 | C[C@H]1OC(=O)/C=C/[C@@H](O)[C@@H](O)CCCCCCCC[C@@H]1O | 102% | 99.6 | 82.6% | 100% | 96.3% | 71.1% | 62.4% | 106% |  | 
22 | O=C1NC(c2ccc(Cl)c(Cl)c2)=C/C1=C\c1ccccc1 | 107% |  | 29.2% | 4.37% (active) | 49.3% | 105% | 45.8% | 53.9% | 100% | 71.8%
23 | Cc1ccc(C)c2c1CCC2C(C)C (stereo not drawn) | 110% |  | 88.5% | 97.3% | 95.8% | 110% | 93.5% | 86.4% | 95.6% | 98.6%
24 | COc1cc(/C=N/Nc2ncnc3c2c(C)nn3-c2ccc(F)cc2)ccc1O | 89.9% | 87.6 | 64.4% |  |  | 103% | 62% | 61.7% | 88.7% | 
25 | CCc1ccccc1NC(=O)c1sc2nc3c(cc2c1N)CCCC3 | 31.8% | 72.9 | 48.9% |  | 45.6% | 6.65% (active) | 18.3% | 25.4% | 59.5% | 
26 | CCc1ccc(-c2ccc(Nc3ccccc3)nn2)cc1S(N)(=O)=O | 78.9% |  | 101% | 77% | 92.6% | 72.2% |  |  | 116% | 88.6%
27 | COc1ccc(-c2nc3ncccn3c2-c2nc3ccc(Br)cc3[nH]2)cc1 | 83.5% |  | 84.4% | 88.6% | 93.7% | 75.5% |  |  | 101% | 89%
28 | Nc1c(C(=O)Nc2cccc(Br)c2)sc2nc3c(cc12)C(=O)CCC3 | 30.8% |  | 56.9% | 58.8% | 64% | -3.99% (active) |  |  | 69% | 45.2%
29 | COc1ccc(-c2cc(/C=C/C(=O)c3ccc(N)cc3)[nH]n2)cc1 | 22.4% |  | 39.6% | 26.9% | 38.7% | -16.8% (active) |  |  | 41.8% | 18.4%
30 | Cc1nn(-c2ccc(Cl)cc2)c(=O)n1CCn1cnc2ccccc21 | 109% |  | 90.8% | 109% | 95.8% | 95.6% | 106% | 100% | 108% | 105%
31 | COc1ccc(C2(Cl)c3ccccc3N(c3ccccc3)c3ccccc32)cc1 | -39.9% (active) |  | 7.46% (active) | 4.85% (active) | 7.42% (active) | -26.5% (active) | 20.6% | 12.7% | 8.72% (active) | -1.51% (active)
32 | O=c1c2sc3ncc(Br)cc3c2ncn1-c1cccc(Cl)c1 | 96.3% |  | 52.1% | 28% | 98.8% | 71.7% |  |  | 73.6% | 64.5%
33 | O=c1c(CNc2ccc(S(=O)(=O)Nc3nccs3)cc2)coc2ccccc12 | 98.1% |  | 82.2% | 94.2% | 98.5% | 112% |  |  | 103% | 99.1%
